We go through 91 molecules from PubChem BioAssay AID1259313 (Sanford-Burnham Center for Chemical Genomics, 2017).

About 8,500 (2.5%) of roughly 340,000 compounds were called active.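 Rule for the calls: active = melting temperature shift of at least 10% of the positive control shift, at one fixed dose; inactive = the rest.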 What follows is part of a selection rich in actives, with near analogues and random picks from the rest.

The assay has as its system Glutamate receptor ionotropic, NMDA 3A (GRIN3A) ligand-binding domain. In words: NR3A LBD thermal stabilization by compounds – biophysical, differential scanning fluorimetry, uHTS, primary screen (AID 1259313). The note with it: at 25 µM, hits give high values, 0% = protein alone, 100% = glycine-bound protein. (Differential scanning fluorimetry follows unfolding on heating by fluorescence.)
`CC(C)(C)NC(=O)c1cc(NC(=O)c2ccco2)cc(NC(=O)c2ccco2)c1`: the Tm shift relative to glycine control was 1.37% (inactive).

Take `CC(c1ccccn1)N(CCN(C)C)C(=S)Nc1ccccc1F` (stereo unspecified): the Tm shift relative to glycine control was 0% (inactive).

Regarding `CCC(C)(C)NC(=O)/C=C/c1cc(OC)c(OC)c(S(=O)(=O)N2CCc3ccccc32)c1`, the Tm shift relative to glycine control is 0.08% (inactive).

`CCOC(=O)NC(=O)CSc1nnc(SCCC(=O)O)s1`: the Tm shift relative to glycine control was -2.83% (inactive).

With `COc1ccc(NC(=O)COC(=O)CNC(=O)C2CCCCC2)cc1`, the Tm shift relative to glycine control is -0.45% (inactive).

As to `CC(=O)c1ccc(OCCCC(=O)Nc2ccc(C)c(S(=O)(=O)N3CCOCC3)c2)cc1`, the Tm shift relative to glycine control is 1.04% (inactive).

For the molecule `COc1ccc(NC(=O)c2cc(-c3cc(OC)c(OC)c(OC)c3)nc3ccccc23)c(OC)c1`, the Tm shift relative to glycine control was 1.42% (inactive).

As for `CCOc1ccc(NC(=O)CSc2nncn2C)cc1`, the Tm shift relative to glycine control was -0.09% (inactive).

Turning to `Cc1cccc(C(=O)Nc2ccc3c(c2)C(=O)N(CC(C)C)C3=O)c1`, the Tm shift relative to glycine control was 0.17% (inactive).

Consider `COCCNC(=O)Cn1cc(C(=O)c2cccs2)c2ccccc21`, for which the Tm shift relative to glycine control is 4.81% (inactive).

With `CC(C)C(=O)Nc1cccc(C(=O)Nc2ccc3c(c2)OCO3)c1`, the Tm shift relative to glycine control is -22.3% (inactive).

For `Cc1ccc(C(=O)NCC(=O)OCC(=O)Nc2cccc(S(=O)(=O)N3CCCC3)c2)cc1C`, the Tm shift relative to glycine control is -2.16% (inactive).

For `O=C(Nc1ccc2c(c1)CCC2)c1ccc(Br)s1`, the Tm shift relative to glycine control was 14.5% (active).

As for `CC(C)Oc1ccc(/C=C(\NC(=O)/C=C/c2ccco2)C(=O)NCCc2nc3ccccc3[nH]2)cc1`, the Tm shift relative to glycine control was -0.09% (inactive).

As to `COc1ccccc1NC(=O)Nc1nnc(Cc2ccc(F)cc2)s1`, the Tm shift relative to glycine control was -6.85% (inactive).

As to `O=C(N/N=C/c1c[nH]c2ccccc12)c1cc2ccccc2o1`, the Tm shift relative to glycine control is 28.7% (active).

On to `CCOC(=O)N1CCN(Cc2nnc(-c3ccccc3Cl)o2)CC1`, for which the Tm shift relative to glycine control is 0.35% (inactive).

`CC1CCCCC1NC(=O)C1CCCN1S(=O)(=O)c1cccc2nsnc12` (stereo unspecified): the Tm shift relative to glycine control is -1.29% (inactive).

On to `O=C(O)C#Cc1cccc2ccccc12`, for which the Tm shift relative to glycine control was -2.09% (inactive).

As to `O=C(O)c1ccc(NC(=O)c2cn(-c3ccccc3)nc2-c2ccc(Cl)cc2)cc1`, the Tm shift relative to glycine control is 12% (active).

Consider `COc1ccc(-c2csc3ncnc(N4CCN(S(=O)(=O)c5cccc(F)c5)CC4)c23)cc1`, for which the Tm shift relative to glycine control was -1.02% (inactive).

With `CCc1ccc(CN(C)C(=O)C2CCC(=O)N(Cc3cccc(OC)c3)C2)nc1` (stereo unspecified), the Tm shift relative to glycine control was 1.62% (inactive).

For `O=C(NCc1ccccc1)[C@H]1C[C@@H]1[C@H](NP(=O)(c1ccccc1)c1ccccc1)c1ccccc1`, the Tm shift relative to glycine control was -1.54% (inactive).

With `CSc1ccc(/C=N/NC(=O)c2cccc(Cl)c2)cc1`, the Tm shift relative to glycine control is 19.1% (active).

For `COc1cc2[nH]c(=S)n(Cc3ccc(C)o3)c(=O)c2cc1OC`, the Tm shift relative to glycine control is 13.2% (active).

For `COc1ccccc1NC(=O)CN1CCN(S(=O)(=O)c2ccc(Br)cc2)CC1`, the Tm shift relative to glycine control is 24.1% (active).

As for `O=C(O)c1cccc(S(=O)(=O)N2CC=C(c3ccccc3)CC2)c1`, the Tm shift relative to glycine control was 1.73% (inactive).

With `O=C(O)CSc1c2c(nc3cc(C(=O)Nc4cccc(C(F)(F)F)c4)ccc13)CCCC2`, the Tm shift relative to glycine control is -1.44% (inactive).

On to `CC(=O)c1cccc(NC(=O)C2CCCN2S(=O)(=O)c2cccc3nsnc23)c1` (stereo unspecified), for which the Tm shift relative to glycine control is 1.52% (inactive).

As for `COc1ccc(NC(=O)Nc2cccc3cccnc23)cc1`, the Tm shift relative to glycine control was 12.4% (active).

With `CCc1cccc(NC(=O)COC(=O)C2CCN(c3ccc(C(F)(F)F)cn3)CC2)c1`, the Tm shift relative to glycine control was 12.6% (active).

Take `Cc1ccc(C)c(OCc2cc(C(=O)N3CCN(c4cnccn4)CC3)no2)c1`: the Tm shift relative to glycine control is 4% (inactive).

In the case of `C/C(=N\Nc1ccc(Cl)nn1)c1ccccc1O`, the Tm shift relative to glycine control was -6.71% (inactive).

For the molecule `Cc1cc(Cl)ccc1OCCCC(=O)Nc1cccc(-n2cnnn2)c1`, the Tm shift relative to glycine control was 4.11% (inactive).

For the molecule `O=C(Nc1cc(C(F)(F)F)ccc1Cl)C(=O)N1CCCCC1`, the Tm shift relative to glycine control was -10.1% (inactive).

`COc1ccc(N2C(=O)C(CC(=O)Nc3ccccc3)N(Cc3ccc(OC)c(OC)c3)C2=O)cc1` (stereo unspecified): the Tm shift relative to glycine control is -3.64% (inactive).

In the case of `COCCN1C(=O)N(c2ccc(Cl)cc2)C(=O)C1CC(=O)Nc1cc(OC)cc(OC)c1` (stereo unspecified), the Tm shift relative to glycine control was 0.08% (inactive).

Consider `O=C(NCCCn1ccnc1)/C(=C\c1ccccc1F)NC(=O)c1ccccc1`, for which the Tm shift relative to glycine control was -0.09% (inactive).

Turning to `Cc1ccc(NC(=O)c2sc3nc(N)c(C#N)cc3c2N)cc1`, the Tm shift relative to glycine control is 10.3% (active).

Consider `Oc1ccc(N=Cc2sc3ccccc3c2Cl)cc1`, for which the Tm shift relative to glycine control is 15.5% (active).

For `COc1cc2c(-c3ccc4c(c3)OCO4)c(-c3ccsc3)oc(=O)c2cc1OC`, the Tm shift relative to glycine control was 12.9% (active).

For the molecule `CCOc1ccc(NC(=O)CN(C)C(=O)CSc2ccccc2)cc1OCC`, the Tm shift relative to glycine control is -0.35% (inactive).

Consider `COc1ccc(CN2CCNC(=O)C2CC(=O)N(C)Cc2ccccn2)cc1OC` (stereo unspecified), for which the Tm shift relative to glycine control is 2.19% (inactive).

With `CCOC(=O)Cc1csc(NC(=O)COc2ccc3c(C)cc(=O)oc3c2)n1`, the Tm shift relative to glycine control was -1.92% (inactive).

Regarding `CCN1C(=O)C(=O)N(CC(=O)Nc2cc(C)ccc2C)C1=O`, the Tm shift relative to glycine control is 1.68% (inactive).

Consider `CCC(=O)Nc1sc(C(=O)Nc2ccccc2)c(C)c1C(=O)OC`, for which the Tm shift relative to glycine control was 2.03% (inactive).

As for `C=CCSc1nnc(Cn2c(=O)sc3ccccc32)n1C`, the Tm shift relative to glycine control is -0.55% (inactive).

For the molecule `CC(=O)[C@@]12O[C@@H]1C[C@H]1[C@@H]3CC[C@H]4C[C@@H](O)CC[C@]4(C)[C@H]3CC[C@@]12C`, the Tm shift relative to glycine control is 0% (inactive).

For `O=C(CSc1ccccc1)Nc1ccc(NC(=O)c2ccco2)cc1`, the Tm shift relative to glycine control was 11.8% (active).

With `COc1ccc(C(=O)NCc2nnc(SCC(=O)NC3=NCCS3)n2C)cc1`, the Tm shift relative to glycine control is -1.86% (inactive).

Take `CC(C)c1cc(NCc2ccccn2)n2c(nc3ccccc32)c1C#N`: the Tm shift relative to glycine control was 1.69% (inactive).

For the molecule `CCC1SC2=NCCN2C1(O)c1ccc(Cl)cc1` (stereo unspecified), the Tm shift relative to glycine control is -1.83% (inactive).

As for `N#Cc1ccc(C(c2nnnn2CCc2ccccc2)N2CCCCCC2)cc1` (stereo unspecified), the Tm shift relative to glycine control was 1.53% (inactive).

Turning to `COC(=O)c1ccc(NC(=O)C(C)N2C(=O)c3ccccc3C2=O)cc1` (stereo unspecified), the Tm shift relative to glycine control was -0.85% (inactive).

`Cc1cccc(C(=O)NCC(=O)OCC(=O)N(C)CC(=O)Nc2ccccc2Cl)c1`: the Tm shift relative to glycine control was -0.85% (inactive).

In the case of `O=C(COC(=O)c1c2c(nc3ccccc13)CCCC2)c1ccc(Br)s1`, the Tm shift relative to glycine control is -4.51% (inactive).

Regarding `Cc1cccc(N=Nc2c(O)[nH]c3ccc(F)cc23)c1`, the Tm shift relative to glycine control is 10.2% (active).

Consider `O=C(COC(=O)CSc1nnc(-c2ccc(Cl)cc2)o1)Nc1cc(Cl)cc(Cl)c1`, for which the Tm shift relative to glycine control was 19.4% (active).

For the molecule `Cc1cn(C)c(=O)n(C)c1=O`, the Tm shift relative to glycine control is -0.48% (inactive).

With `C/C(=N/Nc1ccc(Cl)cc1)c1cnnc(-c2ccccc2)n1`, the Tm shift relative to glycine control was 10.3% (active).

In the case of `Cc1cc(C)cc(NC(=O)C(OC(=O)c2ccc(O)cc2)c2ccccc2)c1` (stereo unspecified), the Tm shift relative to glycine control is 10.5% (active).

For `O=C(Nc1c(Cl)cccc1Cl)C1CCC1`, the Tm shift relative to glycine control is 12.7% (active).

As to `CCOC(=O)CCP(=O)(O)C(O)(c1ccccc1)c1ccccc1`, the Tm shift relative to glycine control is -1.33% (inactive).

In the case of `CCOc1ccc(C(CCc2ccccc2)NC(=O)c2ccc(OC)c(OC)c2)cc1OCC` (stereo unspecified), the Tm shift relative to glycine control was -0.18% (inactive).

Turning to `COc1ccc(CCNC(=O)c2ccc(NC(=O)CC3SC(N4CCCCC4)=NC3=O)cc2)cc1OC` (stereo unspecified), the Tm shift relative to glycine control was 0.17% (inactive).

As for `Cc1ccc(CSCC(=O)N(C)CC(=O)Nc2cccc(F)c2)cc1`, the Tm shift relative to glycine control is -1.41% (inactive).

For the molecule `CCC(C(=O)NCCC(C)C)N(Cc1ccccc1Cl)C(=O)c1snc(C(N)=O)c1N` (stereo unspecified), the Tm shift relative to glycine control is -0.19% (inactive).

Turning to `C=C(C)CNC(=S)/N=c1\scc(C)n1CC`, the Tm shift relative to glycine control is 0.78% (inactive).

Regarding `O=C(/C=C/NCc1ccc(F)cc1)c1ccccc1`, the Tm shift relative to glycine control was 0.09% (inactive).

As to `O=C(NCC1COc2ccccc2O1)C1(c2ccccc2)CCCC1` (stereo unspecified), the Tm shift relative to glycine control is -1.37% (inactive).

`O=C(Nc1ccc(C2CC2(Cl)Cl)cc1)c1cccc([N+](=O)[O-])c1` (stereo unspecified): the Tm shift relative to glycine control was -0.36% (inactive).

With `Cn1cccc1C1(C(F)(F)F)NCCNC1=O` (stereo unspecified), the Tm shift relative to glycine control is -0.65% (inactive).

For the molecule `O=C(O)C1C2CC2CN1C(=O)c1ccc(Cl)cc1Cl` (stereo unspecified), the Tm shift relative to glycine control was -0.76% (inactive).

Regarding `COC(=O)[C@]1(Cc2ccccc2)N[C@H](CN(C)S(=O)(=O)c2ccc(F)cc2)[C@@H]2C(=O)N(Cc3ccccc3)C(=O)[C@@H]21`, the Tm shift relative to glycine control was 0.82% (inactive).

Regarding `Cn1nnnc1SCC(=O)N1CCN(Cc2ccccc2)CC1`, the Tm shift relative to glycine control was 0.27% (inactive).

In the case of `Cc1cccc(C=CC(=O)c2ccc(Cl)cc2)c1`, the Tm shift relative to glycine control is 4.44% (inactive).

Consider `CCc1cc(C(N)=O)c(NC(=O)c2ccc(OC)cc2)s1`, for which the Tm shift relative to glycine control was 12.6% (active).

With `O=C1c2ccccc2C(O)N1Cc1ccccc1Cl` (stereo unspecified), the Tm shift relative to glycine control is 12.8% (active).

As to `CN1CCC(=NNC(=O)c2ccc(N(Cc3ccc(Cl)cc3)S(C)(=O)=O)cc2)CC1`, the Tm shift relative to glycine control is -7.94% (inactive).

Regarding `O=C1CC(c2cccc(Cl)c2)CC(O)=C1C=Nc1ccccc1` (stereo unspecified), the Tm shift relative to glycine control was -0.75% (inactive).

For `O=C(Cc1ccccc1)Nc1cccc(C(=O)N/N=C/c2ccco2)c1`, the Tm shift relative to glycine control is 1.04% (inactive).

On to `Cc1ccccc1Nc1nnc(SCC(=O)c2cc3ccccc3o2)s1`, for which the Tm shift relative to glycine control is -23.4% (inactive).

As for `Cc1ccc(S(=O)(=O)NNC(=O)Nc2cccc3ccccc23)cc1`, the Tm shift relative to glycine control is 1.46% (inactive).

`CC(C)(C)N(CC#CCC(O)(c1ccccc1)C1CCCC1)CCO` (stereo unspecified): the Tm shift relative to glycine control is 14.9% (active).

In the case of `COc1cc(Cl)c(C)cc1NC(=O)[C@@H]1CCCN1C(=O)c1cccs1`, the Tm shift relative to glycine control is -1.61% (inactive).

Regarding `CC(=O)Nc1ccc(C(=O)NNC(=O)CCCCC(=O)NNC(=O)c2ccc(NC(C)=O)cc2)cc1`, the Tm shift relative to glycine control was -2.46% (inactive).

Turning to `COc1cccc(-n2cc3c(c2-c2ccccc2)c(=O)n(C)c(=O)n3C)c1`, the Tm shift relative to glycine control is -1.71% (inactive).

`C=CCN(c1ccc(Cl)cc1)S(=O)(=O)c1cccc(C(=O)OCC(=O)N(C)C)c1`: the Tm shift relative to glycine control is -2.3% (inactive).

As to `CCOC(=O)C1CCN(Cc2nnc(-c3cccc(Br)c3)o2)CC1`, the Tm shift relative to glycine control was 222% (active).

`Cc1c(CCC(=O)O)c(=O)oc2c(C)c(OCc3ccccc3Cl)ccc12`: the Tm shift relative to glycine control is 0.1% (inactive).

Take `CC1CCCCC1NC(=O)Cn1cnc2c1c(=O)n(C)c(=O)n2C` (stereo unspecified): the Tm shift relative to glycine control is -0.41% (inactive).
